Assay [1] in a line: qHTS assay to identify small molecule antagonists of the estrogen related receptor (ERR) signaling pathway from Tox21 library - cell viability counter screen (AID 1224834). Further: nearly all actives have a fitted effect of over 30% in size. In outline: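 ERR cells, 2,000/well; 6 h settle at 37 C/5% CO2; pin-tool compound transfer in DMSO; 17.5 h at 37 C; CellTiter-Fluor, 30 min; fluorescence intensity.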
Assay [2] deals with Luciferin 4-monooxygenase (Photinus pyralis) (UniProt P08659). Put plainly: qHTS assay to identify small molecule inhibitors of firefly luciferase (AID 1224835). Further: nearly all actives have a fitted effect of over 25% in size. In outline: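 Inhibition of purified Photinus luciferase is measured by luminescence. Substrate levels (D-luciferin, ATP) sit at their KM values. Each compound is tested in a concentration series.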
Chain of Luciferin 4-monooxygenase (Photinus pyralis) (P08659 whole entry, looked up): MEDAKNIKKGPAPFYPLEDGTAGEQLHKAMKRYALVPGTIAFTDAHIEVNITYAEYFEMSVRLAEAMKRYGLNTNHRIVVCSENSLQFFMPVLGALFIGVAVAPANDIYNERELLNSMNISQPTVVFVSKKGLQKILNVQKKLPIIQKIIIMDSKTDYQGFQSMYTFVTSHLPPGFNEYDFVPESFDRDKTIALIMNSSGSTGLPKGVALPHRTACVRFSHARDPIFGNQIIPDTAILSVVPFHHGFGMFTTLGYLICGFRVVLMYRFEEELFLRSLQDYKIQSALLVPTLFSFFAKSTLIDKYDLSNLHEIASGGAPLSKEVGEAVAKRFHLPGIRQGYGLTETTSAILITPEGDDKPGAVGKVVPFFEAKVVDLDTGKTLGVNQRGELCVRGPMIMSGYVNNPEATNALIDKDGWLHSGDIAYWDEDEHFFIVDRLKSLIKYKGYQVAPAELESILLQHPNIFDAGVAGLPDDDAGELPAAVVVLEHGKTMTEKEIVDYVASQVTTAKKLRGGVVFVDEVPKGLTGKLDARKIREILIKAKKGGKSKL
Assay [3] is described as follows: qHTS assay to identify small molecule agonists of the constitutive androstane receptor (CAR) signaling pathway - cell viability counter screen (AID 1224836). Further: nearly all actives have a fitted effect of over 45% in size. The essentials: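 HepG2 cells stably carrying hCAR and a CYP2B6-2.2kb reporter; 15-concentration compounds plus PK11195 (final 0.75 uM), 23 hr at 37 C/5% CO2. Viability read by CellTiter-Fluor fluorescence.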

Assay [4] is described as follows: qHTS assay to identify small molecule antagonists of the constitutive androstane receptor (CAR) signaling pathway - cell viability counter screen (AID 1224837). Further: nearly all actives have a fitted effect of over 45% in size. The essentials: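 Viability was measured with CellTiter-Fluor in a HepG2 line carrying stably transfected hCAR and a CYP2B6-2.2kb construct. Cells were exposed for 23 hr at 37 C to 15 compound concentrations with 50 nM CITCO as agonist.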

The target in assay [5] is Nuclear receptor subfamily 1 group I member 3 (Homo sapiens) (UniProt Q14994). As to the kind of experiment: qHTS assay to identify small molecule agonists of the constitutive androstane receptor (CAR) signaling pathway (AID 1224839). Further: nearly all actives have a fitted effect of over 15% in size. Further: potency means the concentration at half of the fitted maximal effect. The essentials:
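HepG2 cells stably co-transfected with hCAR and a CYP2B6-2.2kb luciferase reporter; compounds at 15 concentrations with 0.75 uM PK11195 present. After 24 hr at 37 C, luciferase read by ONE-Glo luminescence.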

Assay [6] can be described thus: qHTS assay to identify small molecule antagonists of the estrogen related receptor signaling pathway with the pleiotropic PPARgamma coactivator (PGC) from Tox21 10K library - cell viability counter screen (AID 1224840; active means well fitted cell-killing curve with a large enough effect in the repeat runs, not every such curve was filed as active; further: nearly all actives have a fitted effect of over 40% in size). In outline:
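Multiplexed viability counter screen in the PGC/ERR cell line: cells treated with DMSO-dissolved compounds for 17.5 hours at 37 C, then viability measured as CellTiter-Fluor fluorescence.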

A short description of assay [7]: qHTS assay to identify small molecule agonists of the hypoxia (HIF-1) signaling pathway - cell viability counter screen (AID 1224844; calls by dose curve; further: nearly all actives have a fitted effect of over 50% in size). The essentials: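 Cytotoxicity was measured in parallel with the HRE-driven beta-lactamase readout: after 17 hrs of compound exposure at 37C, HRE-bla ME-180 cells received CellTiter-Glo and luminescence was recorded 30 min later.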

Assay [8] in a line: qHTS assay to identify small molecule agonists of H2AX - cell viability counter screen (AID 1224847; calls by dose curve;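 further: wild-type CHO-K1 cells; top concentration of the series differs between compounds; nearly all actives have a fitted effect of over 30% in size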). The essentials: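 CHO-K1 cells plated overnight at 37C, then exposed 3 h at 37C to compounds at 15 concentrations (0.76% DMSO final). Viability by CellTiter-Glo luminescence after 30 min at room temperature.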
Assay [9] in a line: qHTS RealTime-Glo MT Cell Viability Assay in HepG2 cells - 24 hour (AID 1224867). Further: nearly all actives have a fitted effect of over 50% in size. In outline:
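HepG2 cells were seeded at 600 cells/well together with NanoLuc luciferase and a cell-permeant prosubstrate, preincubated 5 h at 37 C/5% CO2, then pin-dosed with compounds in DMSO. Nonlytic luminescence from viable cells was read at each time point.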

Assay [10] in a line: qHTS RealTime-Glo MT Cell Viability Assay in HEK293 cells - 32 hour (AID 1224868). Further: nearly all actives have a fitted effect of over 50% in size. Further: potency means the concentration at half of the fitted maximal effect. The essentials:
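HEK293 cells were seeded at 600 cells/well together with NanoLuc luciferase and cell-permeant prosubstrate, preincubated 5 h at 37 C/5% CO2, then given compound in DMSO by pintool. Luminescence from viable-cell prosubstrate reduction was read repeatedly over 40 h.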

The nature of assay [11]: A CellTox Green Cytotoxicity Assay to monitor cytotoxicity in HEK293 cells - 0 hour (AID 1224869). Further: nearly all actives have a fitted effect of over 50% in size. The essentials:
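Cells (HEK293, 600/well) and dye reagent are dispensed together. After 5 h at 37 C, 23 nL compound is pinned in. Plates stay at 37 C for 40 h with fluorescence read at 0h, 8h, 16h, 24h, 32h and 40h.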

Assay [12] addresses Nuclear receptor subfamily 1 group I member 3 (Homo sapiens) (UniProt Q14994). Put plainly: qHTS assay to identify small molecule antagonists of the constitutive androstane receptor (CAR) signaling pathway (AID 1224838).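 Further: HepG2 cells stably expressing hCAR with CYP2B6 luciferase reporter stimulated by CITCO; nearly all actives have a fitted effect of over 40% in size.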 In outline:
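Antagonist mode used CITCO at a final 50 nM to activate CAR in human hepatoma HepG2 cells carrying stable hCAR and a 2.2 kb CYP2B6 promoter-luciferase construct. Compounds were tested at 15 concentrations over 24 h, with luminescence as the end point.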

Assay [13] deals with Thyrotropin receptor (Homo sapiens) (UniProt P16473). As to the kind of experiment: qHTS assay to identify small molecule agonists of the thyroid stimulating hormone receptor (TSHR) signaling pathway (AID 1224843; calls by dose curve; further: nearly all actives have a fitted effect of over 45% in size). The essentials:
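Agonist activity read as cAMP rise via d2/cryptate HTRF competition, 1 h room-temperature detection, in HEK293 cells expressing TSHR. Fifteen-point titrations, each run in triplicate, with a 30 min room-temperature incubation beforehand.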

Assay [14] is described as follows: qHTS assay to identify small molecule agonists of H2AX (AID 1224845; active means well fitted activation curve with a large enough effect in the signal ratio in the repeat runs, not every such curve was filed as active; the % refers to the signal ratio). In outline: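 Phospho-H2AX Ser139 measured by HTRF (ex 320 nm; em 665 and 620 nm) after 24 hr antibody incubation. Compounds, 15 concentrations, 0.76% DMSO, were applied to CHO-K1 cells for 3hr at 37C before lysis.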
The nature of assay [15]: qHTS assay to identify small molecule agonists of the hypoxia (HIF-1) signaling pathway (AID 1224846; active means well fitted activation curve with a large enough effect in the signal ratio in the repeat runs, not every such curve was filed as active; the % refers to the signal ratio). In outline: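 Compounds from the Tox21 10K library, dissolved in DMSO, are tested for induction of a hypoxia response element–controlled beta-lactamase reporter in ME-180 cells. Exposure lasts 17 hrs at 37C after a 5 hr settling period, followed by CCF4-AM FRET substrate.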

A short description of assay [16]: qHTS assay to identify small molecule antagonists of the estrogen related receptor signaling pathway with the pleiotropic PPARgamma coactivator (PGC) from Tox21 10K library (AID 1224841; call rule not given here). In outline:
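Steps: plate 2,000 PGC/ERR cells per well; incubate 6 h at 37 C with 5% CO2; transfer compounds from DMSO stocks by pin tool; incubate 18 h at 37 C; add One-Glo; measure luminescence 30 min later.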

Assay [17] can be described thus: qHTS assay to identify small molecule agonists of the estrogen related receptor signaling pathway with the pleiotropic PPARgamma coactivator (PGC) from Tox21 10K library (AID 1224842). Further: nearly all actives have a fitted effect of over 15% in size. The essentials: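 Luminescence from One-Glo (30 min, room temperature) measured after PGC/ERR cells had 18 h at 37 C with pinned compound (23 nL in DMSO). Cells had been seeded at 2,000 per well and pre-incubated 6 h.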

A short description of assay [18]: qHTS assay to identify small molecule antagonists of the estrogen related receptor (ERR) signaling pathway from Tox21 library (AID 1224848). Further: nearly all actives have a fitted effect of over 50% in size. In outline:
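Luciferase luminescence (ONE-Glo, 30 min room temperature) was the read-out. Cells of the NTP-supplied ERR line, 2,000 per well, were given 6 h at 37 C before compound addition in DMSO and 18 h exposure at 37 C.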

Assay [19] is described as follows: qHTS assay to identify small molecule agonists of the estrogen related receptor (ERR) signaling pathway from Tox21 library (AID 1224849; calls by dose curve; further: nearly all actives have a fitted effect of over 15% in size). The following applies: ERR reporter cell line, ONE-Glo luciferase, 18 h; at 92.4 µM (top of the series) unless noted. The essentials: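 Cells carrying the ERR reporter were plated and allowed to settle for 6 h, exposed to library compounds for 18 h at 37 C, then lysed with ONE-Glo and luminescence measured.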

A number with no mark means an inactive call. Inconclusive results are not listed. Activity calls are given as the source filed them. Unless noted, the call rests on the fitted dose curve; in most records, active means well fitted curve in the direction sought with a large enough effect in the repeat runs; inconclusive means weak or mixed curves; inactive means no such curve, though single readings can be large; an effect the other way counts as inactive or inconclusive.
On the % scale 0 is the no-effect control and ±100 the full control effect.

Chain of Nuclear receptor subfamily 1 group I member 3 (Homo sapiens) (Q14994 whole entry, looked up): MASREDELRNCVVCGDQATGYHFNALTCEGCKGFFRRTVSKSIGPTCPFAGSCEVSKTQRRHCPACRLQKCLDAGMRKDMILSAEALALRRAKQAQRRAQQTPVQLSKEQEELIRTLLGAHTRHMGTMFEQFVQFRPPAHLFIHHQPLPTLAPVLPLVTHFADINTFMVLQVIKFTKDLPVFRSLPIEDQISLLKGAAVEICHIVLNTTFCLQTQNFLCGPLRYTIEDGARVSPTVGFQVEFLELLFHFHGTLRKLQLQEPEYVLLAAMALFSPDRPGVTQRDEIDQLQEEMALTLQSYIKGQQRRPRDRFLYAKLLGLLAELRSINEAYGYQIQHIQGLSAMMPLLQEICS
Chain of Thyrotropin receptor (Homo sapiens) (P16473 whole entry, looked up): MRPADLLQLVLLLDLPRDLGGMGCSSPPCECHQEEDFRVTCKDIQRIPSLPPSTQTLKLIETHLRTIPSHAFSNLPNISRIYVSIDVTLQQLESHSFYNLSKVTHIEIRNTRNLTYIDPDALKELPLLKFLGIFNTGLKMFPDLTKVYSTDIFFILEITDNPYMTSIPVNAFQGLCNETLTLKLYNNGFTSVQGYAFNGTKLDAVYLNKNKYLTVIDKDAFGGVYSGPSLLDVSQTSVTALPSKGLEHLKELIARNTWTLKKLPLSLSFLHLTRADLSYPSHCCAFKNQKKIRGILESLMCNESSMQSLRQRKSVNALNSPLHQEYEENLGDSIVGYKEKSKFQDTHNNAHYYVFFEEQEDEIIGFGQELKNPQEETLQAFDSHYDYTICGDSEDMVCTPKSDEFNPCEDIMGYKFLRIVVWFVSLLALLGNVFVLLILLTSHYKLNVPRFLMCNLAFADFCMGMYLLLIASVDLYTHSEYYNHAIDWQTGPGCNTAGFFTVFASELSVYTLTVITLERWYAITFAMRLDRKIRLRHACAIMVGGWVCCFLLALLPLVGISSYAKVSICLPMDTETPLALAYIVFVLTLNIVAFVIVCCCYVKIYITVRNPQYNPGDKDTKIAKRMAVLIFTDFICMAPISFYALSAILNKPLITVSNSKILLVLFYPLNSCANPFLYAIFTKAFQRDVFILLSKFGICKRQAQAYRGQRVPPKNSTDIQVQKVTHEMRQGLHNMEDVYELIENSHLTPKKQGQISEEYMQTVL

Regarding `Brc1cc(-c2ccc(Br)c(Br)c2Br)cc(Br)c1Br`, the Potency result in assay [1], in assay [2], in assay [3], in assay [4], in [6] and in assay [7] was “inactive” throughout. The Potency result in [8], in [9], in assay [10] and in assay [11] was “inactive” each time. In addition, the Potency in assay [5] is 24 µM (active).

Turning to `CC(=O)OCC(=O)[C@@]12OC(C)(C)O[C@@H]1C[C@H]1[C@@H]3C[C@H](F)C4=CC(=O)C=C[C@]4(C)[C@@]3(F)[C@@H](O)C[C@@]12C`, the Potency result in assay [1], in [2], in assay [3], in assay [4], in assay [12] and in [6] was “inactive” throughout. Also, the Potency entry in [13], in [7], in assay [14] and in assay [9] was “inactive” in each case. In addition, the molecule was called inactive in assay [15].

For the molecule `CCC(C(=O)OCCN(CC)CC)c1ccccc1` (configuration not stated), the Potency result in assay [1], in [2], in assay [3], in [4], in assay [5] and in assay [6] was “inactive” each time. For the same molecule, the Potency entry in assay [13], in assay [7], in [14], in [9] and in [10] was “inactive” in each case.

With `O=S1OCCO1`, the Potency result in [1], in [2], in [3], in assay [4], in assay [6] and in assay [16] was “inactive” throughout. Further, the Potency result in [17], in assay [13], in assay [7], in [14], in assay [8] and in [18] was “inactive” in each case. For the same molecule, the Potency entry in assay [9], in assay [10] and in [11] was “inactive” in each case. For the same molecule, the activity change, positive = activation in assay [19] was 6.2%.

`Nc1ccc(C(=O)OCCCOC(=O)c2ccc(N)cc2)cc1`: the Potency entry in assay [1], in [2], in [3], in [4], in [12] and in assay [7] was “inactive” in each case. Moreover, the Potency entry in assay [14] and in [9] was “inactive” in each case. The Potency in assay [5] was 30.6 µM (active); in assay [10] it was 43.6 µM (active). Further, the call in [15] was inactive.

As for `C/C(=N/NC(=O)c1ccncc1)C(=O)O`, the Potency result in [1], in assay [2], in [3], in assay [4], in [5] and in [6] was “inactive” throughout. In addition, the Potency result in assay [13], in [7], in assay [14], in [9] and in assay [10] was “inactive” throughout. For the same molecule, in assay [15], the molecule was classed as inactive.

On to `C[C@@H]1C[C@H]2[C@@H]3CCC4=CC(=O)C=C[C@]4(C)[C@@]3(F)[C@@H](O)C[C@]2(C)[C@H]1C(=O)CO`, for which the Potency result in [1], in assay [2], in [3], in assay [4], in assay [5] and in assay [6] was “inactive” throughout. Besides, the Potency entry in [13], in assay [14], in assay [9], in assay [10] and in [11] was “inactive” in each case.

Regarding `CC(=O)Oc1ccc(C(=C2CCCCC2)c2ccc(OC(C)=O)cc2)cc1`, the Potency entry in [1], in assay [2], in assay [3], in assay [4], in assay [12] and in assay [6] was “inactive” throughout. Also, the Potency result in assay [13], in assay [7], in assay [14], in assay [8], in assay [9] and in assay [10] was “inactive” in each case. The Potency result in assay [11] is “inactive”. Besides, the result in assay [15] was inactive.
